{"source": "PubChem BioAssay AID651871", "about": "(Sanford-Burnham Center for Chemical Genomics, 2012)", "test_system": "HL-1", "assay": "cardiomyocyte survival under oxidative or metabolic stress – cell-based, panel, H9c2 and HL-1, ATP luminescence, set 2, SAR follow-up (AID 651871);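 note: cells exposed to stressor for 2 h before ATP readout; reference of the scale not given here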", "details": "H9c2/HL-1 cardiomyocytes, 2-deoxyglucose stress, with 2-deoxyglucose, run 4, at 19.8 µM (top of the series)", "data": [{"smiles": "COc1ccc2c(c1OC)C(=O)N1c3ccccc3C(=O)N(Cc3cccc(Cl)c3Cl)C21", "note": "(stereo unspecified)", "values": [{"measurement": "activity (protection/inhibition)", "value": 48.1, "unit": "%"}]}]}
